± gives the standard deviation of the averaged measurements.
test system: HCC1569; assay: cell number relative to DMSO (% of DMSO); higher = more cells (less growth inhibition / toxicity); settings: concentration: 10 µM; 24 h
In short: (§1)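 H1.0 nuclear intensity or cell number is expressed as percent of the plate control, with the median of replicates taken. HCC1569 and TDF cells were treated with compounds at 10 µM for 24 h at 37 °C, in triplicate, then fixed and immunostained for H1.0 with DAPI as a nuclear stain. HCC1569 values were smoothed to correct for positional effects.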
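Note: TDF denotes transformed human dermal fibroblasts of mesenchymal origin.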

SMILES	cell number
Br.CN1CCc2cc(O)c(O)cc2C1Cc1ccc(O)c(O)c1.O.O.O (stereo not given)	105
c1ccc(C2CN3CCSC3=N2)cc1 (stereo not given) [Levamisole]	98.3
O=C(Nc1cccc2c(=O)cc(-c3nn[nH]n3)oc12)c1ccc(OCCCCc2ccccc2)cc1 [Pranlukast]	101
CCCCCCC=CCCCCCCCC(=O)O [9(E)-Hexadecenoic acid]	99.8
CC1COc2c(N3CCN(C)CC3)c(F)cc3c(=O)c(C(=O)O)cn1c23 (stereo not given) [Levofloxacin]	103
O=C(O)c1cc(=O)c2ccccc2[nH]1 [Kynurenic acid]	107
O=C1NC(=O)c2c1c1c3ccccc3[nH]c1n1cncc21 [Isogranulatimide]	87.7

test system: TDF; assay: as above; settings: concentration: 10 µM; 24 h
In short: as §1

SMILES	cell number
COC1C=COC2(C)Oc3c(C)c(O)c4c(O)c(cc([O-])c4c3C2=O)NC(=O)C(C)=CC=CC(C)C(O)C(C)C(O)C(C)C(OC(C)=O)C1C.[Na+] (stereo not given)	101
FC(F)(F)c1cc(NC(=S)Nc2ccc(Br)cc2-c2nn[nH]n2)cc(C(F)(F)F)c1	85.6
COc1ccc(C=C2c3ccccc3C(=O)c3ccccc32)cc1O [10-(3-hydroxy-4-methoxybenzylidene)-9(10H)-anthracenone]	10.4
O=C1NC(=O)C(c2cnc3ccccn23)=C1c1cn2c3c(cc(F)cc13)CN(C(=O)N1CCCCC1)CC2	63
N#CC(=C(N)Sc1ccc(N)cc1)c1ccccc1C(F)(F)F [MEK1/2 Inhibitor]	111
COc1ccccc1N1CCN(CC(O)COc2cccc3ccccc23)CC1.Cl.Cl (stereo not given) [Naftopidil dihydrochloride]	106
O=C(NCCCCCCNC(=O)ON=C1CCCCC1)ON=C1CCCCC1	100
O=C(O)c1cc2cc(F)ccc2[nH]1 [5-Fluoroindole-2-carboxylic acid]	89
CC1=C(C)C(=O)C(CCCCC#CCCCC#CCO)=C(C)C1=O	85 ± 1.8
Cn1c(=O)c2c(ncn2Cc2ccc(C(C)(C)C)cc2)n(C)c1=O	71.4
CCCCCCCCCCCC=CCC=CCCCC(=O)O [5(Z), 8(Z)-Eicosadienoic acid]	96.9
CCOc1ccc2c(c1)C(C)=CC(C)(C)N2 [Ethoxyquin]	104
CC(=O)C1CCC2C3CCC4=CC(=O)CCC4(C)C3CCC12C (stereo not given) [Progesterone]	99.1 ± 7.3
CC1(C)CCC2(C(=O)O)CCC3(C)C(=CCC4C5(C)CCC(O)C(C)(C)C5CCC43C)C2C1 (stereo not given) [Oleanolic acid]	91.6
c1ccc2c(Cc3c[nH]c4ccccc34)c[nH]c2c1 [Diindolylmethane]	97.9 ± 2.8
O=c1ccc2ccc(O)c(O)c2o1 [7,8-dihydroxy-2H-chromen-2-one]	79.9
S=C(NCc1ccc2c(c1)OCO2)N1CCN(c2ncnc3c2oc2ccccc23)CC1	72.6
CNC1C(OC2C(OC3C(O)C(O)C(N=C(N)N)C(O)C3N=C(N)N)OC(C)C2(O)C=O)OC(CO)C(O)C1O (stereo not given) [Streptomycin]	103
CC1(C)CCCC(C)(C2CCC3(C)C2C(O)CC2C4(C)CCC(O)C(C)(C)C4CCC23C)O1 (stereo not given) [Panaxadiol]	103
COc1cc2c(c(OC)c1OC)-c1c(cc(OC)c(OC)c1OC)C[C@](C)(O)[C@@H](C)C2	108
CC(Cc1ccccc1)Nc1ncnc2c1ncn2C1OC(CO)C(O)C1O (stereo not drawn) [R(-)-N6-(2-Phenylisopropyl)adenosine]	96.5
CC(C=CC=C(C)C=CC1=C(C)CCCC1(C)C)=CC=CC=C(C)C=CC=C(C)C=CC1=C(C)CCCC1(C)C	106
CCCCCC(O)C=CC1C(O)CC(=O)C1CCCCCCC(=O)O (stereo not given) [Prostaglandin E1]	109 ± 10
CCC1(c2ccccc2)NC(=O)N(C)C1=O (stereo not given) [Mephenytoin]	109
CC(=O)OCC(CCn1cnc2cnc(N)nc21)COC(C)=O [Famciclovir]	97.4
C[C@@H](Oc1cc(-c2cnn(C3CCNCC3)c2)cnc1N)c1c(Cl)ccc(F)c1Cl	36.3
Cc1nnc(SCC2=C(C(=O)[O-])N3C(=O)C(NC(=O)Cn4cnnn4)C3SC2)s1.[Na+] (stereo not given) [Cefazolin sodium]	116
CN=C(NC#N)NCCSCc1nc[nH]c1C [Cimetidine]	100 ± 12
